PLK1 PBD inh – inhibitors of human PLK1 polo-box domain binding; P53350; Plk1 PBD binding of FITC phosphopeptide, fluorescence polarization; Potency, µM, hits mostly inhibitors; 2.8% of 360,000 active; AID 720504; further: series mostly up to about 57 µM; nearly all actives have a fitted effect of over 65% in size
TDP1 cell noCPT – qHTS for Inhibitors of human tyrosyl-DNA phosphodiesterase 1 (TDP1): qHTS in cells in absence of CPT; DT40 Tdp1-/- hTDP1 cells, no CPT, ATP luminescence, 48 h; 15% of 420,000 active; Potency, µM (highest dose often 46.2 µM), usual class: inhibitors; further: nearly all actives have a fitted effect of over 55% in size
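Chicken DT40 Tdp1-/- cells stably complemented with human TDP1 were seeded at 400 cells/well with DMSO in place of 20 nM camptothecin. After compound pinning, cells grew at least 48 hr at 37 °C; viability read by CellTiter-Glo luminescence.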
GCN5L2 inh – blocks human GCN5L2 histone acetyltransferase. 0.21% of 390,000 active. AID 504327. Potency, µM (doses to about 58.9 µM), actives largely listed as inhibitors. GCN5L2 HAT assay, ThioGlo1 CoA-SH fluorescence
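qHTS, 1536-well. 20nM enzyme, pH 7.5 HEPES/EDTA/Tween-20 buffer; 15 min compound preinc., RT. Start: 75uM H3(1-25), 70uM AcCoA, 50uM ThioGlo1. Read Ex340/Em540 at t=0 (autofluorescence flag) and t=20 min.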
TDP1 cell CPT – DT40-hTDP1 cell growth loss with CPT; chicken DT40 Tdp1-/-;hTDP1 cells + 20 nM CPT, ATP luminescence, 48 h; Potency, µM (highest dose often 46.2 µM), actives largely listed as inhibitors; 12% of 420,000 active; further: nearly all actives have a fitted effect of over 55% in size
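Chicken DT40 Tdp1-/- cells stably complemented with human TDP1 were seeded at 400 cells/well in medium containing 20 nM camptothecin, exposed to pin-transferred compounds, and grown at 37 °C for at least 48 hr. Viability was read as ATP luminescence.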
TDP1 block – TDP1 (human) enzyme inhibition; Q9NUW8; recombinant TDP1, AlphaScreen DNA substrate cleavage; Potency, µM (doses to about 130 µM), actives largely listed as inhibitors; 0.28% of 350,000 active; AID 485290; further: nearly all actives have a fitted effect of over 40% in size
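Recombinant E. coli-expressed Tdp1 (1 nM) preincubated with compound 15 min at RT, then 5'-biotin/3'-phosphotyrosine-FITC DNA substrate (15 nM) added for 5 min. AlphaScreen beads (10 ug/ml) added, 10 min RT; tyrosine-FITC cleavage read as signal loss.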
VDR inhibitor – blocks the human vitamin D receptor; P11473; VDR-SRC2-3 peptide fluorescence polarization, 2 h; Potency, µM, hits mostly inhibitors; 0.93% of 400,000 active; AID 504847
Target sequence (P11473 whole entry, looked up): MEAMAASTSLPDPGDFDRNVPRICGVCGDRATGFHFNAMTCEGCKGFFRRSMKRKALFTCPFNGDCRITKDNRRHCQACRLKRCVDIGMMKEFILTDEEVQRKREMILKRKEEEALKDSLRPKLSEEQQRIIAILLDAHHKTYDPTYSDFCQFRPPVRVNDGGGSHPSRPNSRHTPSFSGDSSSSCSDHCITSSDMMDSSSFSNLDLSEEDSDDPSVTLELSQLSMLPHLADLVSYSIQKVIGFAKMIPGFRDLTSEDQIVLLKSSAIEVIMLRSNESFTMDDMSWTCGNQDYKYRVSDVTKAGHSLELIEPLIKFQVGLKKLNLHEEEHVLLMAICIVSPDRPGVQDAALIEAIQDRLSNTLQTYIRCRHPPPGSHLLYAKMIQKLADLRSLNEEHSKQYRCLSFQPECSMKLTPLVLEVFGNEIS
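Two reagent solutions held at 4 deg C in the dark were dispensed, compounds pinned at 23 nl, and the mixture incubated 2 h at room temperature. Read-out: fluorescence polarization of VDR–SRC2-3 peptide binding.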
Of the large screens only hits and unclear results are named; the others gave an inactive call. A selection: hits, their analogues and other compounds. The true share with any hit is near 18%. The call rests on the fitted dose curve; in most records, active means well fitted curve in the direction sought with a large enough effect; inconclusive means small, poorly fitted or top-dose-only effect, or another doubt; inactive means no such curve, though single readings can be large; an effect the other way counts as inactive or inconclusive.

CNC[C@@H]1OCc2ccccc2-c2ccccc2C(=O)N([C@H](C)CO)C[C@@H]1C	none (no result: GCN5L2 inh, TDP1 block, VDR inhibitor)
CCCC(=O)N1CC(=O)Nc2ccc(Br)cc2C1c1ccc(F)cc1 (stereo unspecified)	TDP1 cell CPT inconclusive (no result: TDP1 block)
Cc1ccc(-c2nc3cc(Cl)ccc3o2)cc1NC(=O)c1cc([N+](=O)[O-])ccc1N1CCOCC1	none (no result: PLK1 PBD inh)
O=C(N/N=C/c1cccnc1)c1cc(-c2ccccc2)nc2ccccc12	TDP1 cell noCPT inconclusive, TDP1 cell CPT inconclusive (no result: TDP1 block)
COc1ccc(OC)c2sc(N(CCCN(C)C)C(=O)CCS(=O)(=O)c3ccccc3)nc12	PLK1 PBD inh 7.5µM, TDP1 cell noCPT 0.65µM, TDP1 cell CPT 1.5µM, VDR inhibitor inconclusive
CCCOC1CCCN(C(=O)c2ccc3oc(C(C)C)nc3c2)C1 (stereo unspecified)	TDP1 cell CPT inconclusive
O=C(c1cccc(Cl)c1)N1CCCC(Cn2cc(C(=O)N3CCCC3)nn2)C1 (stereo unspecified)	none (no result: PLK1 PBD inh, GCN5L2 inh, TDP1 block, VDR inhibitor)
Cc1ccc(-n2nc(C)c3c2OC(N)=C(C#N)C3c2ccc(C)o2)cc1 (stereo unspecified)	TDP1 cell noCPT inconclusive, TDP1 cell CPT inconclusive
Cc1ccccc1Nc1cc(C(=O)NC2CCC(C)CC2)c2ccccc2n1 (stereo unspecified)	TDP1 cell noCPT 11.6µM, TDP1 cell CPT 16.4µM (no result: PLK1 PBD inh)
Cc1cnc(SCC2CCCO2)nc1C1CCCN(C(=O)c2ccc(S(N)(=O)=O)cc2)C1 (stereo unspecified)	TDP1 cell noCPT inconclusive (no result: PLK1 PBD inh, GCN5L2 inh, TDP1 block, VDR inhibitor)
CCOc1cc(/C=C2\SC(=N)N(c3nonc3N)C2=O)ccc1OCCN1CCOCC1	TDP1 cell noCPT 21µM, TDP1 cell CPT 13µM
CCOC(=O)c1c(NC(=O)C(C)Sc2cn(CCNC(=O)c3ccc(OC)c(OC)c3)c3ccccc23)sc2c1CCC2 (stereo unspecified)	TDP1 cell noCPT inconclusive, TDP1 cell CPT 21µM (no result: PLK1 PBD inh)
CN(C)CCCN(C(=O)CCc1ccccc1)c1nc2ccc(F)cc2s1	TDP1 cell noCPT 16µM
CCOC(=O)N1CCN(S(=O)(=O)c2c(C)nc3sccn3c2=O)CC1	none
O=C(Nc1ccccc1O)c1ccc(NS(=O)(=O)c2cccc3cccnc23)cc1	TDP1 cell noCPT 7.3µM, TDP1 cell CPT 4.1µM (no result: TDP1 block)
CC(=O)O[C@H]1CC(C)(C)C(=C=C/C(C)=C/C=C/C(C)=C/C=C/C=C(C)/C=C/C=C(\C)C(=O)C[C@@]23O[C@]2(C)C[C@@H](O)CC3(C)C)[C@](C)(O)C1	TDP1 cell noCPT inconclusive, TDP1 cell CPT 26µM, VDR inhibitor inconclusive
Cc1cc(C)cc(NC(=O)COC(=O)CN=C2NS(=O)(=O)c3ccccc32)c1	none
Cc1cccc(NC(=O)N(C)Cc2cccs2)c1	GCN5L2 inh 31.6µM
Cc1ccc(NC(=O)COC(=O)C(NS(=O)(=O)c2ccc(Cl)cc2)C(C)O)cc1C (stereo unspecified)	TDP1 cell noCPT inconclusive, TDP1 cell CPT 26µM
COc1ccc(-c2cc(C3CC3)nc(SCC(=O)c3cccs3)c2C#N)cc1	TDP1 cell noCPT 12µM, TDP1 cell CPT inconclusive
c1ccc(Cc2nnc3sc(-c4ccncc4)nn23)cc1	PLK1 PBD inh inconclusive, TDP1 cell noCPT inconclusive
COc1ccc(OC)c(NC(=O)CC2C(=O)NCCN2C(=O)c2ccccc2)c1 (stereo unspecified)	none
COc1ccc(-c2cc(C(F)F)n3ncc(C(=O)Nc4ccc(C(=O)N5CCOCC5)cc4)c3n2)cc1	TDP1 cell noCPT 3.26µM, TDP1 cell CPT 10.3µM
CCCCCC(=O)N1C[C@@H](O)[C@H](n2cc(COC(=O)c3ccccc3)nn2)C[C@@H]1c1ccc(C)cc1	none (no result: GCN5L2 inh, TDP1 block, VDR inhibitor)
O=C(NCc1nc(-c2ccc(C(F)(F)F)cc2)no1)Nc1cc(Cl)cc(Cl)c1	TDP1 cell noCPT 11.6µM, TDP1 cell CPT 10.3µM
Cc1ccc(C)c(S(=O)(=O)N2CCCOC2CNC(=O)C(=O)NCCC2=CCCCC2)c1 (stereo unspecified)	TDP1 cell noCPT 23µM, TDP1 cell CPT inconclusive
